The values below come from ChEMBL document CHEMBL4513216, “Probing the Open Global Health Chemical Diversity Library for Multistage-Active Starting Points for Next-Generation Antimalarials” (ACS Infect Dis, 2020).

Structures are written as SMILES. Hit rate of the full screen: of about 69,000 compounds, about 8,600 (12%) showed an effect of 50% or more. What follows is part of a selection rich in strong results, with near analogues and random picks from the rest.

In this assay the test system is Plasmodium berghei. Kind of assay: Screen against P. berghei liver stage (PbLuc), transformed with Luciferase, at 10uM. In kind it is functional, HepG2. The conditions noted are these: tested at 10 uM.
`O=C(CC1[C@H]2CN(C(=O)CO)C[C@@H]12)Nc1cccnc1` (stereo not given in full): the INHIBITION is 42.6%.
Next, `COc1ccc(C)cc1C(C)NCc1cccn1C` (stereo not given): -40.7%; `O=C(c1cnccn1)N1CCc2ncnc(-c3cccnc3)c2CC1`: 32.7%; `O=C(CN1CCc2sccc2C1)Nc1nccs1`: -41.6%.
Next, `CS(=O)(=O)N1CCN(c2ccnc(N3CCCC3)n2)CC1`: 50.8%.
Consider `CC(C)NC(=O)CCNC(=O)CCc1cc(Br)cs1`, for which the INHIBITION is given as -35.3%.
In the case of `c1ccc(C[C@H]2CN(Cc3nccs3)CC[C@@H]2OCC2CC2)cc1` it was 62.5%; in that of `Cc1n[nH]c(C)c1CCC(=O)NCC1COc2ccccc2C1` (stereo not given), 52.6%.
As to `O=C(NC1CCCN(c2ncccn2)C1)c1ccoc1` (stereo not given), the INHIBITION is given as -6.32%.
In the case of `Cc1cnn(C2CCCN(C(=O)CCc3c(C)noc3C)C2)c1` (stereo not given) it was 16.8%; in that of `O=C(Cc1n[nH]c(-c2cncc(Br)c2)n1)NCc1ccccn1`, 22.5%; in that of `CNc1cc(C2CCCN2C(=O)c2ccc(=O)[nH]n2)ccn1` (stereo not given), -7.66%.
With `Cc1ccc(CCCC(=O)N2CCC(=O)Nc3cccnc32)s1`, the INHIBITION worked out at 47.1%.
In the case of `Cc1cccc(CNCc2ccc(NC(=O)NC(C)C)cc2)c1` it was 47.1%; in that of `Cn1cc(C2=CCN(CCCC(=O)Nc3ccc(C#N)cc3)CC2)cn1`, 50.4%; in that of `O=C(Cn1cc(-c2ccccc2)ncc1=O)Nc1nnc[nH]1`, 13%.
In the case of `O=C(c1c[nH]nn1)N1CCN(C(c2ccccc2)C(F)(F)F)CC1` (stereo not given), the INHIBITION is -10.9%.
In the case of `CNC(=O)C1(CCCc2ccccn2)CCN1Cc1coc(C)n1` (stereo not given) it was 9.05%; in that of `CCC(C)(C)c1cc(-c2c(C)nn(CCO)c2C)c(C#N)c(N)n1`, -24.6%.
Next, `CN1CCc2c(sc3c2C(=O)NC(C=Cc2ccccc2)N3)C1` (stereo not given): -45.3%.
In the case of `c1ccc(CCN2CCN(c3ccc4nncn4n3)CC2)nc1` it was 20.1%; in that of `Cc1ccc([C@]2(O)CC[C@H]3CN(Cc4ccc(Cl)cc4Cl)C[C@H]32)nc1`, 93.1%.
For `CC1CN(CC(=O)NC(=O)NCc2ccccc2)CCO1` (stereo not given), the INHIBITION is reported as 5.53%.
In the case of `c1ccn2c(SCC3CN=C(N4CCOCC4)S3)ncc2c1` (stereo not given) it was 0.705%; in that of `Cc1ccc(CN2CCOC3(COCCN(Cc4ccncc4)C3)C2)o1` (stereo not given), 14%.
In the case of `Cc1cc(C)n(CC2CCCN2C(=O)c2cncnc2C)n1` (stereo not given) it was -2.1%; in that of `Cc1nc(C)c(C(=O)NCCNc2ncccc2C(F)(F)F)s1`, -36.3%; in that of `CCCc1cc(C(=O)NC(C)c2ccccc2)n(C)n1` (stereo not given), 8.7%.
Turning to `Cc1cc(CN2CCN(c3ccc4nncn4n3)C(C)C2)on1` (stereo not given), the INHIBITION stood at 26.5%.
Next, `O=C(NCC(F)(F)F)C1CSCN1S(=O)(=O)c1ccccc1F` (stereo not given): 52.3%.
Turning to `CCCc1nc2c(c(C)c(C)n2Cc2ccncc2)c(N)c1CC`, the INHIBITION was found to be 77.9%.
Next, `CN(C)c1ncc(-c2cc(C(=O)N3CCCC3)n(CC3CC3)c2)cn1`: 3.58%.
In the case of `Cc1ccc(C(=O)N2CCCC(NC(=O)C(C)C)C2)c(O)c1` (stereo not given), the INHIBITION was found to be 54.4%.
Take `CC(C)NC(=O)CC1COC2(CCN(Cc3ccccc3)CC2)C1` (stereo not given): the INHIBITION was found to be 21.6%.
Consider `COCCNc1nc2c(c(NCc3ccncc3)n1)CCNCC2`, for which the INHIBITION was -3.19%.
Take `Cc1ncsc1C(=O)NCCNC(=O)OC(C)(C)C`: the INHIBITION is given as -7.93%.
In the case of `Cc1cnn(CC2CCCCN2Cc2nnsc2Cl)c1` (stereo not given) it was -17.6%; in that of `O=C(c1cccc(-n2cccn2)c1)N1CCCOC(CN2CCCC2)C1` (stereo not given), 13.7%; in that of `O=c1c(NCCc2ccc(O)cc2)c(NCc2ccco2)c1=O`, 45.7%.
For the molecule `O=C(NCC1CCCO1)c1cc(-c2ccncc2)c2cnccc2n1` (stereo not given), the INHIBITION is reported as -3.02%.
In the case of `O=C(c1ccc[nH]1)N1CCCC(c2cc(C(F)(F)F)[nH]n2)C1` (stereo not given) it was 54.4%; in that of `CC(C)CN1CCN(S(=O)(=O)c2cn(C)cn2)Cc2cccnc21`, 48.7%.
In the case of `CN(C)C(=O)N1C[C@H]2CC[C@@H](C1)N(Cc1ccc3nsnc3c1)C2` it was 21.8%; in that of `CNc1nc2c(c(C(=O)N3CCCC3)n1)CN(Cc1ccco1)CC2`, 17.2%; in that of `Cc1cnn(CCC(=O)N2CCN(C(=O)C3CC3)[C@@H]3CS(=O)(=O)C[C@@H]32)c1`, 3%.
In the case of `O=C(CCn1cnnc1)N1CCCC(c2ncc[nH]2)C1` (stereo not given) it was -12.2%; in that of `CS(=O)(=O)CCC(=O)NC1(c2cccc(Br)c2)CC1`, 5.14%.
For `CN1CCOC(CNCCCOc2ccc(C#N)cc2)C1` (stereo not given), the INHIBITION came out at -89.9%.
Next, `Cc1csc(N2CCN(C(=O)CCCNc3ncccn3)CC2)n1`: 26.4%; `CSc1[nH]nc(NC(=O)c2cccs2)c1C#N`: 24.2%.
In the case of `CN1CC(c2cc(O)nc(NCc3ccc(Cl)cc3)n2)CC1=O` (stereo not given) it was -17.7%.
`COc1c(C2CCCN2CC(=O)Nc2ccncc2)c(C)nn1C` (stereo not given): the INHIBITION was 21.6%.
In the case of `Cc1ccccc1CC(C)(C)NC(=O)COc1cccc(C(N)=O)c1` it was 38%; in that of `COc1cc(CNCc2c(C)nn(CC(C)C)c2N(C)C)ccn1`, 77.1%.
For `O=C1C[C@H]2[C@@H](CCN2C(=O)Cc2ccsc2)N1Cc1cccnc1`, the INHIBITION turned out to be 62.9%.
